# Results published in ChEMBL document CHEMBL2218924, “A broad activity screen in support of a chemogenomic map for kinase signalling research and drug discovery” (Biochem J, 2013).
# What was measured:
# [1] = biological target: Tyrosine-protein kinase SYK (Homo sapiens) (UniProt P43405); conditions: at 10 µM
# [2] = biological target: T1, Mitogen-activated protein kinase kinase kinase 7 (Homo sapiens) (UniProt O43318); conditions: at 10 µM
# T1 sequence (whole entry): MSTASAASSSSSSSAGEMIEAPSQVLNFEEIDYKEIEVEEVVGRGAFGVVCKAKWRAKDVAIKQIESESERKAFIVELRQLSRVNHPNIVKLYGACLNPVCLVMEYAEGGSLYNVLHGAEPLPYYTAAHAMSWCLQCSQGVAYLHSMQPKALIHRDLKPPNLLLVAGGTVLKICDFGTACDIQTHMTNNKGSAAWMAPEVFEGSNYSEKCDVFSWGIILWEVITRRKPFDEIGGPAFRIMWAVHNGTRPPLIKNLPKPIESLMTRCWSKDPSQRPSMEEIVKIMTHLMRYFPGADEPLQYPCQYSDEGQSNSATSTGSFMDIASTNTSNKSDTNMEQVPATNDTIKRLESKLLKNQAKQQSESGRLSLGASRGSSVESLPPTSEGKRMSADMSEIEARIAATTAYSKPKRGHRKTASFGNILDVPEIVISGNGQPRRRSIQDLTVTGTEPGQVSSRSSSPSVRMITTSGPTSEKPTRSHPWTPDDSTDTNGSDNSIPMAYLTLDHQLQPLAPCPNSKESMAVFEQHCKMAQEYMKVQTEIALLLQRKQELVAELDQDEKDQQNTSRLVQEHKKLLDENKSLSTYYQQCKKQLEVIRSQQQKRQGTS
# [3] = biological target: T2, Serine/threonine-protein kinase TAO1 (Homo sapiens) (UniProt Q7L7X3); conditions: at 1 µM
# T2 sequence (whole entry): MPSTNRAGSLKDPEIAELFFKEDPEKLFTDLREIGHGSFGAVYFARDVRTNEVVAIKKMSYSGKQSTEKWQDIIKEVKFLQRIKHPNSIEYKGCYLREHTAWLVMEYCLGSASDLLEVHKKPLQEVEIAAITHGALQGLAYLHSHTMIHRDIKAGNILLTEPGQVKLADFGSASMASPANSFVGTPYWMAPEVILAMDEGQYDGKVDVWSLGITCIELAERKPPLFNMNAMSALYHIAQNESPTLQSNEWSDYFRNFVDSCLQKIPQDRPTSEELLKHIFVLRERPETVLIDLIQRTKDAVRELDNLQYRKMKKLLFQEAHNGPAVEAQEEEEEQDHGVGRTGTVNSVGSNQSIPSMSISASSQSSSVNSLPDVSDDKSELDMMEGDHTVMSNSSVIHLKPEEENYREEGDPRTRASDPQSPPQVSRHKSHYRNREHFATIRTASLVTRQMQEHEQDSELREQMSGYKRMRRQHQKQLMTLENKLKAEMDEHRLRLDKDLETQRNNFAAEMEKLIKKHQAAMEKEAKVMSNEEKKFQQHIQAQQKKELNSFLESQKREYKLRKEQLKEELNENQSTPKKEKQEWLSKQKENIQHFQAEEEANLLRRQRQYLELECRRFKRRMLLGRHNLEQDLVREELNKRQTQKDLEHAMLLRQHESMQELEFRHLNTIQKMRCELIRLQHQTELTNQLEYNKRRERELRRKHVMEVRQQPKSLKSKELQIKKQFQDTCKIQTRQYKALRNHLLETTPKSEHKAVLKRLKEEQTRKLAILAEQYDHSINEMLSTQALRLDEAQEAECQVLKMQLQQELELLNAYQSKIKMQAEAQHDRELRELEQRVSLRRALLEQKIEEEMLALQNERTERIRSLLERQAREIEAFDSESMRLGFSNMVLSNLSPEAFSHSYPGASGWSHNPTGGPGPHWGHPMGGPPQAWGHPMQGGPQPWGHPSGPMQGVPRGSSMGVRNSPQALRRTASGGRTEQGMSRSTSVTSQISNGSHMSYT
# [4] = biological target: T2, Serine/threonine-protein kinase TAO1 (Homo sapiens); conditions: at 10 µM
# [5] = biological target: T3, Serine/threonine-protein kinase TAO2 (Homo sapiens) (UniProt Q9UL54); conditions: at 1 µM
# T3 sequence (whole entry): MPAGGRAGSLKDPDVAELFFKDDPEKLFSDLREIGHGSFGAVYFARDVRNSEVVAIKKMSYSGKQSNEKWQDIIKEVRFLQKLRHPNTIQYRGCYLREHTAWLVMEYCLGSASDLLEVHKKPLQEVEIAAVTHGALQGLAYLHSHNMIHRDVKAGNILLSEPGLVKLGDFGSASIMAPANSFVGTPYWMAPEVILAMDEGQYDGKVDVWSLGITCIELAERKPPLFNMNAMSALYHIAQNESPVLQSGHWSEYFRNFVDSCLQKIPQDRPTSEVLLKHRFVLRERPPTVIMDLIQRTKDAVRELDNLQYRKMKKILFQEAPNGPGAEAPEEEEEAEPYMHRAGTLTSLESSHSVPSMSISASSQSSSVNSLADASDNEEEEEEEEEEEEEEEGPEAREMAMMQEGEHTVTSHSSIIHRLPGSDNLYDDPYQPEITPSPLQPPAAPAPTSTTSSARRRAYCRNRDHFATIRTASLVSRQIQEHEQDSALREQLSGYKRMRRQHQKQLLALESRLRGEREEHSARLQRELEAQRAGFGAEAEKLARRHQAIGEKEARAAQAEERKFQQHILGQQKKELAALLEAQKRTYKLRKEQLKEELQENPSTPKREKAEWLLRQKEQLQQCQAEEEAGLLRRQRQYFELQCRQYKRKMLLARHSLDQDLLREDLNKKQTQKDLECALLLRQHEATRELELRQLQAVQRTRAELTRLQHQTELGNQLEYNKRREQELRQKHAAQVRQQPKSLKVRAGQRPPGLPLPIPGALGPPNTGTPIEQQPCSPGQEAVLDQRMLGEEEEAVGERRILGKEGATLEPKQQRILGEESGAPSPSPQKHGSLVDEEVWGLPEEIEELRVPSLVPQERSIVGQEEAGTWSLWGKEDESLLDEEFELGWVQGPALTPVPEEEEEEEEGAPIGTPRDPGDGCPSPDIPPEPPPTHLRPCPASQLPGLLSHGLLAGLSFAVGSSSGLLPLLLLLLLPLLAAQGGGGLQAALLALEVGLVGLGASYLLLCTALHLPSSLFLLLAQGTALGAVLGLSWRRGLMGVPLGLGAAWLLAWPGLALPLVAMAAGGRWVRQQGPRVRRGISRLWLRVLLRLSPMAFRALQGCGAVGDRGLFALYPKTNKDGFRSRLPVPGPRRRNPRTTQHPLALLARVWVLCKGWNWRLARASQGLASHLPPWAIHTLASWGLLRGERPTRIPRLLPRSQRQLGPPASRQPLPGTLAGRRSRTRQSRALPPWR
# [6] = biological target: T3, Serine/threonine-protein kinase TAO2 (Homo sapiens); conditions: at 10 µM
# [7] = biological target: T4, Serine/threonine-protein kinase TAO3 (Homo sapiens) (UniProt Q9H2K8); conditions: at 1 µM
# T4 sequence (whole entry): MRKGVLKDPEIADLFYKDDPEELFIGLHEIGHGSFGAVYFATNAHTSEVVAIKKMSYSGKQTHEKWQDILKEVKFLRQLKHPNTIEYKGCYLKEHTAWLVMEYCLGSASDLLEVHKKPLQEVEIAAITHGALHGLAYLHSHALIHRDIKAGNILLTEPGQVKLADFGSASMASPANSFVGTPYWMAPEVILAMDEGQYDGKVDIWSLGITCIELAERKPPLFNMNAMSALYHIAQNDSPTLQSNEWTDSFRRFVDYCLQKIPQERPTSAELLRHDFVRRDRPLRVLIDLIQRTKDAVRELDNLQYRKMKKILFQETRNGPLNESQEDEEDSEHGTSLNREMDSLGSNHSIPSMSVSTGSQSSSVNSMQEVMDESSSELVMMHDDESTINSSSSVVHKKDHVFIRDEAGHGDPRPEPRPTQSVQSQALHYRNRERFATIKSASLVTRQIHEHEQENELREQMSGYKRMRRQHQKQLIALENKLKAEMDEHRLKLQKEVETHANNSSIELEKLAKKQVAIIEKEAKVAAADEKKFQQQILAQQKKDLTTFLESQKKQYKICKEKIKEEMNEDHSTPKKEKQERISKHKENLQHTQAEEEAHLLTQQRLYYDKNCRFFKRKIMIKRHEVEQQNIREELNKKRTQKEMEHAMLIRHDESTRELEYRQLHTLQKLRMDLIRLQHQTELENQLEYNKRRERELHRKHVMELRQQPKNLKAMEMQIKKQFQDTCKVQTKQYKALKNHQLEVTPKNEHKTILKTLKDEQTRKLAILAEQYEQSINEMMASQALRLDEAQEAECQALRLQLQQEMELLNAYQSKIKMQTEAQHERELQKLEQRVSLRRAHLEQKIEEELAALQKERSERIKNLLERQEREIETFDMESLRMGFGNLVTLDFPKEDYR
# [8] = biological target: T4, Serine/threonine-protein kinase TAO3 (Homo sapiens); conditions: at 10 µM
# [9] = biological target: T5, Serine/threonine-protein kinase TBK1 (Homo sapiens) (UniProt Q9UHD2); conditions: at 1 µM
# T5 sequence (whole entry): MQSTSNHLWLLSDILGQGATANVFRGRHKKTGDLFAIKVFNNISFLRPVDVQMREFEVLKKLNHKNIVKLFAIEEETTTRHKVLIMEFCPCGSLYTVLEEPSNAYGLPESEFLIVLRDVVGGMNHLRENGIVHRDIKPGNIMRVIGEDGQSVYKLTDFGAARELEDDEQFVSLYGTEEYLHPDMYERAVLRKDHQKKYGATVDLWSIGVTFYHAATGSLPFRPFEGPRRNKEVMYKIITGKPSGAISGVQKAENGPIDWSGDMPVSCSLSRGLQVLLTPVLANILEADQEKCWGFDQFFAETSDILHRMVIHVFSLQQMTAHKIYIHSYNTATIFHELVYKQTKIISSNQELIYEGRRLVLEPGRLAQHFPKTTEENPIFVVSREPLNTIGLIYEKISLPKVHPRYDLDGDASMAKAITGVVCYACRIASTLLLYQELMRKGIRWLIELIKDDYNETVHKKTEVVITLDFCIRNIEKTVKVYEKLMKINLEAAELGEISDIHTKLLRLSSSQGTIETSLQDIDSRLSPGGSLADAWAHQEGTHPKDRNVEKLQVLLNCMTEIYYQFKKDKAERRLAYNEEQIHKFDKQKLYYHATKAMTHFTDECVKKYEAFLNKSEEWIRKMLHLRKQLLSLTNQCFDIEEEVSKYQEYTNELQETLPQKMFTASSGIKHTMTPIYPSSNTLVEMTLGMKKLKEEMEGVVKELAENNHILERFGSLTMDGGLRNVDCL
compound,measurement,setting,value
CCCCc1c(-c2ccc(OC)cc2)[nH]c2nccnc12,residual activity,[1],39%
same,residual activity,[2],86%
same,residual activity,[3],48%
same,residual activity,[4],48%
same,residual activity,[5],64%
same,residual activity,[6],82%
same,residual activity,[7],81%
same,residual activity,[8],90%
same,residual activity,[9],61%
